{
  "source": "the supplement of paper PMC11732987",
  "about": "“Enantioselective OTUD7B fragment discovery through chemoproteomics screening and high-throughput optimisation” (Communications Chemistry, 2025)",
  "test_in_all_cases": "log2 ratio of Biotin-Ahx-Ub-VS probe labelling (fragment/DMSO); higher = less target engagement (more negative = stronger competition), active = hit call of the paper (q ≤ 0.05, log2 ratio ≤ -1)",
  "conditions_in_all_cases": "compound concentration: 200 uM; treatment time: 3 h",
  "key": {"ALG13": {"target": "T1, ALG13 (UniProt Q9NP73)", "T1 sequence (whole entry)": "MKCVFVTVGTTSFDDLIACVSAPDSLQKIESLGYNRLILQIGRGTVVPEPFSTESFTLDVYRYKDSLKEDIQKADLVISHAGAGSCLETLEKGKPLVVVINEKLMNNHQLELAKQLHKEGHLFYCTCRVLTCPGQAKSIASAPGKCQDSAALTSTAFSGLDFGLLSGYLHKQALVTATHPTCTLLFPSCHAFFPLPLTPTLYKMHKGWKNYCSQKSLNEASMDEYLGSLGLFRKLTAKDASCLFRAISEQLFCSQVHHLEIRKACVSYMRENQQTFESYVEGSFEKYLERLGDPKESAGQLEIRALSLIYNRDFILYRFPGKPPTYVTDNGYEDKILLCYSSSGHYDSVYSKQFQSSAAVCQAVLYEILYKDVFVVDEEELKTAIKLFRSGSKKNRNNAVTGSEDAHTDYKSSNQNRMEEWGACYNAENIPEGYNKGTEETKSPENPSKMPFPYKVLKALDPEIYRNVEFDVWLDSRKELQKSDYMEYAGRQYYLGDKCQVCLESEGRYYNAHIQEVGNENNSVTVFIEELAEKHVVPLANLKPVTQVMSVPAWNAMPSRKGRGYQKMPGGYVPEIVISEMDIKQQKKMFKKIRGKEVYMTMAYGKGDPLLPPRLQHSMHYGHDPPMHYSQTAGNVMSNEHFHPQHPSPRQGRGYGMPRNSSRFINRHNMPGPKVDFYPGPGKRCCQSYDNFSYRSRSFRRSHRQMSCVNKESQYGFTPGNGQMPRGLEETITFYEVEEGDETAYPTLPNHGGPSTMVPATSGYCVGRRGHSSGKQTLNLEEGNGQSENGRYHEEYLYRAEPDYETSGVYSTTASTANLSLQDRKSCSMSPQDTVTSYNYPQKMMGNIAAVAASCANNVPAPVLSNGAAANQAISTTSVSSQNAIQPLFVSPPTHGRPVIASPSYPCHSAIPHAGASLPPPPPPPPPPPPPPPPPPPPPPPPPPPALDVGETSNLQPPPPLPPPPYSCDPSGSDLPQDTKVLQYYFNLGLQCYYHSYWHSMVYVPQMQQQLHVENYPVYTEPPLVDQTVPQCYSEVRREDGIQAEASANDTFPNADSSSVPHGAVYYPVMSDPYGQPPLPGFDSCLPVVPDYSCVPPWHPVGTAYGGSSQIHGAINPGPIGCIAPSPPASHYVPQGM", "summary_of_the_method": "(§1)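 Fragment (200 µM) or vehicle was incubated for 3 h with triplicate HEK293T lysate samples of 495 µg, which were then treated with Biotin-Ahx-Ub-VS at 0.5 µM final for 1 h. Labelled DUBs were enriched on NeutrAvidin, digested with LysC and trypsin, and analysed by diaPASEF LC-MS/MS. Values are average log2 fragment/vehicle ratios from an unpaired t-test on global-median-normalised Spectronaut label-free quantities, using proteins with ≥2 unique peptides.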"}, "ATXN3": {"target": "ATXN3 (UniProt P54252)", "sequence (P54252 whole entry)": "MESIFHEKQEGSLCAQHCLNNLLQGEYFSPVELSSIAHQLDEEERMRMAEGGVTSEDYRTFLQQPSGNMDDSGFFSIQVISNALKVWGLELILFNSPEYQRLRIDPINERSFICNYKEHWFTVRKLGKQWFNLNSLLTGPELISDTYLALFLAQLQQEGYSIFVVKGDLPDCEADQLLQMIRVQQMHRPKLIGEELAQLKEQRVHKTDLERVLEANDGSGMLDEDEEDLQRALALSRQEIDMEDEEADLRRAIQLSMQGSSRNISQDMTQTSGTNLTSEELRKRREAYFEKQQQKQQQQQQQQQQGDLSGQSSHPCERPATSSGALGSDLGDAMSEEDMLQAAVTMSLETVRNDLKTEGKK", "summary_of_the_method": "as §1"}, "BAP1": {"target": "T2, BAP1 (UniProt Q92560)", "T2 sequence (whole entry)": "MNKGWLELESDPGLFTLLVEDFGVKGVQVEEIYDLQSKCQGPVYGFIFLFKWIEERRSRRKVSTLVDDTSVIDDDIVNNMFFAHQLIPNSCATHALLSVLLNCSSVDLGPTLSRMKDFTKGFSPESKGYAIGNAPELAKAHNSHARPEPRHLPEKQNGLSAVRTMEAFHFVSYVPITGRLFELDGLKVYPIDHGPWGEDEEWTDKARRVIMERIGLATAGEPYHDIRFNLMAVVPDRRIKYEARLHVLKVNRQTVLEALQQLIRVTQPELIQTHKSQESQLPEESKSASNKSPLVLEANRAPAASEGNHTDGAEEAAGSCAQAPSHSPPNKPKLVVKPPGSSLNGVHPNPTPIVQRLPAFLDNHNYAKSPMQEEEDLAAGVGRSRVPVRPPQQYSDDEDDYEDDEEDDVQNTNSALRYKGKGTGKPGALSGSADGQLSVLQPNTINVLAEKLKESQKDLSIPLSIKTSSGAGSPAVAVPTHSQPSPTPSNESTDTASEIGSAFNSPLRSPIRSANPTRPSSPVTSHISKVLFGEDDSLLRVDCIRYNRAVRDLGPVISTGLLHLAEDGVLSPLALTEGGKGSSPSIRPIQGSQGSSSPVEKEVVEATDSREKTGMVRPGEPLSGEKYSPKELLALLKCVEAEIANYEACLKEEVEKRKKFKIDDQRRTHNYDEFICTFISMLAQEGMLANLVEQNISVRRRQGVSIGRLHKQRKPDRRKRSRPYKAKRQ", "summary_of_the_method": "as §1"}, "EIF3F": {"target": "EIF3F (UniProt O00303)", "sequence (O00303 whole entry)": "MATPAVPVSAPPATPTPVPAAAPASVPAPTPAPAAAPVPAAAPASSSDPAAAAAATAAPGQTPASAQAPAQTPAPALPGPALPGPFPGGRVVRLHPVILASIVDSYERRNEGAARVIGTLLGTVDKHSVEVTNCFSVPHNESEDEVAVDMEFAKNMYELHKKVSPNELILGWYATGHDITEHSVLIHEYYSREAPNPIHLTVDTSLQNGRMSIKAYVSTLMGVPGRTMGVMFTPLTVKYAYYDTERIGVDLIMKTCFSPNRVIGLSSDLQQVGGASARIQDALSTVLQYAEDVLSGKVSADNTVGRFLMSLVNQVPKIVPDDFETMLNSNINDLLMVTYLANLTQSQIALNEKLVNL", "summary_of_the_method": "as §1"}, "EIF3H": {"target": "EIF3H (UniProt O15372)", "sequence (O15372 whole entry)": "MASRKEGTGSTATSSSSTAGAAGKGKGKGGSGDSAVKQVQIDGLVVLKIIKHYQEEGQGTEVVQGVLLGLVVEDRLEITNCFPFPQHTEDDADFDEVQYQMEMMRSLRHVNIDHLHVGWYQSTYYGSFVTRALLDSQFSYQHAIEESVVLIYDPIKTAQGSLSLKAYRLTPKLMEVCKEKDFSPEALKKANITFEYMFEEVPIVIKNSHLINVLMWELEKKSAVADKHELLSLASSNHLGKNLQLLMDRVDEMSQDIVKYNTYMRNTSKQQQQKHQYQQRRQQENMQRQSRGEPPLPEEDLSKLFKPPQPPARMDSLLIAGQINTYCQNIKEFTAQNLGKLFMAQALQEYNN", "summary_of_the_method": "as §1"}, "FAM105A": {"target": "T3, FAM105A (UniProt Q9NUU6)", "T3 sequence (whole entry)": "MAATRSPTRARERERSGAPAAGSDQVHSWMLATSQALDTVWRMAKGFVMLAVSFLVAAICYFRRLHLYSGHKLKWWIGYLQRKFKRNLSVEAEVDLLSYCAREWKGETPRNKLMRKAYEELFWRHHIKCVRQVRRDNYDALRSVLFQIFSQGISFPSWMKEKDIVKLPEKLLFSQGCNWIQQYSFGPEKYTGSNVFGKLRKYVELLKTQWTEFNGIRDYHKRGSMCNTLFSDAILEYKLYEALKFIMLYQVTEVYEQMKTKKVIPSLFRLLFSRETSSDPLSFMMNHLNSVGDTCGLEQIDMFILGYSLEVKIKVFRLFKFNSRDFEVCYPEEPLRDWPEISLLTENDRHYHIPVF", "summary_of_the_method": "as §1"}, "OTUB1": {"target": "OTUB1 (UniProt Q96FW1)", "sequence (Q96FW1 whole entry)": "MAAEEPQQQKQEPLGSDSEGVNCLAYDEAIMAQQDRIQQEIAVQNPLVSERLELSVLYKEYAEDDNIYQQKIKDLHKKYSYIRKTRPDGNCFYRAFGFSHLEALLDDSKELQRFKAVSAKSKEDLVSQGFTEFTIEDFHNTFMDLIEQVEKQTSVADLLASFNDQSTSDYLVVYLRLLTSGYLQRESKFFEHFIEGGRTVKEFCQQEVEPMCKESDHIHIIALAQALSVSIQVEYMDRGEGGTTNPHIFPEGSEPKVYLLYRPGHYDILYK", "summary_of_the_method": "as §1"}, "OTUD4": {"target": "T4, OTUD4 (UniProt Q01804)", "T4 sequence (whole entry)": "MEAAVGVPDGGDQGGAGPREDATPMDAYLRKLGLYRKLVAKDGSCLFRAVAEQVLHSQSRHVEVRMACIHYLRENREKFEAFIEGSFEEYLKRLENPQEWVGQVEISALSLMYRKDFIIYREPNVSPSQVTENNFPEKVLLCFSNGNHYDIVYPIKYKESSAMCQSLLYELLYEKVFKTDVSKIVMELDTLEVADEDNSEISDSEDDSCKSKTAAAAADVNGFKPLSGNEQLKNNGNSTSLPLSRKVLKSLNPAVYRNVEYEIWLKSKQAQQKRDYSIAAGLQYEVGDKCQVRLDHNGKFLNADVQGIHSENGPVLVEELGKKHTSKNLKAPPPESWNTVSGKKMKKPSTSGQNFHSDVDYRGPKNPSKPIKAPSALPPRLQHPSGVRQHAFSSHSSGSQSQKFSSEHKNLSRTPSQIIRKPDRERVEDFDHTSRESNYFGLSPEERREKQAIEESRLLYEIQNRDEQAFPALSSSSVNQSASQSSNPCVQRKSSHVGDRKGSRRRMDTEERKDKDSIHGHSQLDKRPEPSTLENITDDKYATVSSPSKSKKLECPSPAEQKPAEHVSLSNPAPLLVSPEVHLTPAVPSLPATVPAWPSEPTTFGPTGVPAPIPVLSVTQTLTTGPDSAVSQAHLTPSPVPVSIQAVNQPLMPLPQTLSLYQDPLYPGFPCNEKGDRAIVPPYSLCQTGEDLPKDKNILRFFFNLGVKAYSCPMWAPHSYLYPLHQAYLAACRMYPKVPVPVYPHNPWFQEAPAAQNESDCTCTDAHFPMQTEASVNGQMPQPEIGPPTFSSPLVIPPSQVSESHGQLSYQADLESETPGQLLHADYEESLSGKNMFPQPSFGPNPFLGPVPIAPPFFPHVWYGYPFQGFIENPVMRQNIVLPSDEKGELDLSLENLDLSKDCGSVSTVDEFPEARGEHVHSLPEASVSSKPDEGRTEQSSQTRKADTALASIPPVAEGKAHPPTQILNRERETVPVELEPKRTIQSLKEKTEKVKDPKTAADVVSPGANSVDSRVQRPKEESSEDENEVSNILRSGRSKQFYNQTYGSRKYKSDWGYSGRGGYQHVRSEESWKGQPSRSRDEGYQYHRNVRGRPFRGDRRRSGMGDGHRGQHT", "summary_of_the_method": "as §1"}, "OTUD5": {"target": "T5, OTUD5 (UniProt Q96G74)", "T5 sequence (whole entry)": "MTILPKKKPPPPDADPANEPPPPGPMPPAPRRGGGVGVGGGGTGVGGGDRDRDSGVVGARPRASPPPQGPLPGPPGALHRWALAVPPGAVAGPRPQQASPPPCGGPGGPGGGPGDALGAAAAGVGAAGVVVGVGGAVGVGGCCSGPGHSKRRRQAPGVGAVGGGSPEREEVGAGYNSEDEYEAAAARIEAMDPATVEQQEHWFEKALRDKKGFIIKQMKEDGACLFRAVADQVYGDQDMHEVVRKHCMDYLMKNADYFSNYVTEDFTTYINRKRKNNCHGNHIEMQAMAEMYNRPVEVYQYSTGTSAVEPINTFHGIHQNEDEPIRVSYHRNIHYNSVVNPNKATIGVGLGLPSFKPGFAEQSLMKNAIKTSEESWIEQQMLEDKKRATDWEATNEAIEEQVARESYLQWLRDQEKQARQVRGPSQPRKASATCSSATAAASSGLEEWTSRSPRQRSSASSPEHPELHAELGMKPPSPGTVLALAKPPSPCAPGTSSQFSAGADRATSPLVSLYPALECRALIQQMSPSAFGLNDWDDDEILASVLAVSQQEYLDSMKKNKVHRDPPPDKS", "summary_of_the_method": "as §1"}},
  "note": "A number with no mark means an inactive call.",
  "data": [
    {"smiles": "O=C(CCl)NC1CCS(=O)(=O)c2ccccc21", "note": "(centres undefined)", "values": [
      {"measurement": "log2 ratio of Biotin-Ahx-Ub-VS probe labelling", "setting": "ALG13", "result": -0.299},
      {"measurement": "log2 ratio of Biotin-Ahx-Ub-VS probe labelling", "setting": "ATXN3", "result": -0.496},
      {"measurement": "log2 ratio of Biotin-Ahx-Ub-VS probe labelling", "setting": "BAP1", "result": "-2.77 (active)"},
      {"measurement": "log2 ratio of Biotin-Ahx-Ub-VS probe labelling", "setting": "EIF3F", "result": -0.00472},
      {"measurement": "log2 ratio of Biotin-Ahx-Ub-VS probe labelling", "setting": "EIF3H", "result": -0.0327},
      {"measurement": "log2 ratio of Biotin-Ahx-Ub-VS probe labelling", "setting": "FAM105A", "result": -0.0548},
      {"measurement": "log2 ratio of Biotin-Ahx-Ub-VS probe labelling", "setting": "OTUB1", "result": 0.0659},
      {"measurement": "log2 ratio of Biotin-Ahx-Ub-VS probe labelling", "setting": "OTUD4", "result": "-1.76 (active)"},
      {"measurement": "log2 ratio of Biotin-Ahx-Ub-VS probe labelling", "setting": "OTUD5", "result": -0.271}
    ]}
  ]
}
